# Reference: PubChem BioAssay
# “And” between values parts separate entries of the source, which are not always exact repeats. Identical values can stand only once. The source made the active and inactive calls. Cut-off read from the data, not from the text of the source, unless noted: active = inhibition above about 80%; inactive = the rest.
# Assays:
# [1] = hESC survival regulators, cell-based (AID 493140; call rule not given here;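 note: cells exposed to compounds for four days before counting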); conditions: human embryonic stem cell survival screen; stronger effect = higher value
# [2] = sensitizers of A549 cells to miR-34 induction, primary screen, imaging, A549 dox-inducible miR-34, nuclei and caspase counts (AID 1347080;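 active = compounds whose cell count with miR-34 switched on is under 0.7 times the count with it off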); conditions: A549 miR-34 inducible, Hoechst nuclei count, 48 h
# [3] = survival rescue of mitochondrial mutant cells in low glucose, primary screen, MELAS cybrids, Rieske KO mouse fibroblasts, CellTiter-Glo (AID 1508586;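 active = mean z-score across replicates of 1.96 or higher in either the MELAS or the Rieske mutant cell line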;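 note: z relative to plate mean and SD of compound and empty wells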)
# [4] = LFS_MB_P medulloblastoma growth inhibition, cell-based, chromothripsis tumors, cisplatin or BGB combos (AID 1671449); conditions: LFS_MB_P medulloblastoma cells;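 note: cells exposed for 96 hours; 0% = vehicle DMSO and 100% = killing by high DMSO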
# [5] = HDN33 neuroblastoma growth inhibition, cell-based, chromothripsis tumors, cisplatin or BGB combos (AID 1671450); conditions: HDN33 neuroblastoma cells, stronger effect = higher value;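 note: cells exposed to compound for four days; 0% = vehicle DMSO and 100% = cell killing by high DMSO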
# [6] = ICB984 medulloblastoma cell growth inhibition, synergistic combos for chromothripsis tumors, cisplatin or BGB combos (AID 1671451; call rule not given here;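 note: cells exposed for 96 hours before readout; 0% = vehicle DMSO and 100% = killing by high DMSO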); conditions: ICB984 medulloblastoma cells, drug combinations, stronger effect = higher value
# [7] = LFS_MB_1R medulloblastoma cell growth inhibition, synergistic combos for chromothripsis tumors, cisplatin or BGB combos (AID 1671452); conditions: LFS_MB_1R medulloblastoma cells, stronger effect = higher value;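 note: cells exposed for 96 hours before readout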
# [8] = HTB85 osteosarcoma cell growth inhibition, synergistic combos for chromothripsis tumors, BGB or cisplatin IC20 combos (AID 1671453); conditions: HTB85 osteosarcoma cells, drug combinations, stronger effect = higher value;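 note: cells exposed for 96 hours before readout; 0% = vehicle DMSO and 100% = high DMSO killing control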
# [9] = CRL2098 osteosarcoma cell growth inhibition, synergistic combos for chromothripsis tumors, BGB or cisplatin IC20 combos (AID 1671454); conditions: CRL2098 osteosarcoma cells, drug combinations, stronger effect = higher value;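 note: cells exposed for 96 h before readout; 0% = vehicle DMSO and 100% = killing by high DMSO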
# [10] = HD-MB03 medulloblastoma cell growth inhibition, synergistic combos for chromothripsis tumors, BGB or cisplatin IC20 combos (AID 1671455; in the data active = inhibition above about 83%;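 note: 0% = vehicle DMSO and 100% = high DMSO as cytotoxic control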); conditions: HD-MB03 medulloblastoma cells, stronger effect = higher value
# [11] = UWB1.289 ovarian carcinoma cell growth inhibition, synergistic combos for chromothripsis tumors, BGB or cisplatin combos (AID 1671456); conditions: UWB1.289 ovarian carcinoma cells, stronger effect = higher value;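 note: cells exposed to compound for four days; 0% = vehicle DMSO and 100% = killing by high DMSO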
# [12] = LFS_MB_2R medulloblastoma cell growth inhibition, synergistic combos for chromothripsis tumors, cisplatin combos (AID 1671457); conditions: LFS_MB_2R medulloblastoma cells, stronger effect = higher value;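 note: cells exposed to compound for four days before readout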
# [13] = MDA-MB-436 breast carcinoma cell growth inhibition, synergistic combos for chromothripsis tumors, BGB or cisplatin combos (AID 1671458; call rule not given here;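 note: cells exposed for 96 hours; 0% = vehicle DMSO and 100% = killing by high DMSO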); conditions: MDA-MB-436 breast carcinoma growth inhibition, drug combinations, stronger effect = higher value
# [14] = UWB1.289_BRCA1 ovarian cancer growth, cell-based, BGB or cisplatin combinations (AID 1671459); conditions: UWB1.289 BRCA1 ovarian carcinoma, drug combinations, stronger effect = higher value
# [15] = human astrocyte viability loss, single and combined drugs, cytotoxicity control for chromothriptic childhood tumor combination screen, cell-based, BGB or cisplatin IC20 combos (AID 1671460); conditions: Human astrocytes, drug combinations, stronger effect = higher value;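 note: cells exposed to compounds for 96 hours before viability readout; 0% = vehicle and 100% = killing control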
# [16] = growth inhibition of BT084 medulloblastoma cells, cell-based, ICGC_MB145, cisplatin and BGB IC40 combos (AID 1671461); conditions: drug combinations, stronger effect = higher value;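 note: cells exposed to drugs for 96 hours; 0% = vehicle DMSO and 100% = high DMSO full killing control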
# [17] = growth inhibition of RCMB18 medulloblastoma cells, cell-based, cisplatin and BGB IC40 combos (AID 1671462); conditions: stronger effect = higher value;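 note: cells exposed to compound for four days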
# [18] = growth inhibition of CRL1545 osteosarcoma cells, cell-based, cisplatin and BGB IC20 combos (AID 1671464); conditions: stronger effect = higher value;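 note: cells exposed to compound for 96 hours before readout; 0% = vehicle DMSO and 100% = high DMSO killing control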
# [19] = measured here: combination with BGB IC40, at 0.05 µM
# [20] = measured here: with BGB IC20 combination, at 0.5 µM
# [21] = measured here: with cisplatin IC20 combination, at 0.5 µM
# [22] = measured here: combination with cisplatin, at 0.5 µM
# [23] = measured here: combination with cisplatin, at 5 µM
compound,measurement,setting,value
Cc1cn(C2CC(N=[N+]=[N-])C(CO)O2)c(=O)[nH]c1=O (stereo not given),survival,[1],10.2 (inactive)
same,fold change,"[2]; stronger effect = lower value, cell number ratio, induced over uninduced",0.983 (inactive)
same,fold change,[2]; measured here: relative caspase fold change +Dox/-Dox,1.14
same,cell count,"[2]; measured here: total cells with miR-34 induction, stronger effect = lower value",8190
same,cell count,[2]; measured here: total cells without miR-34 induction,8330
same,z-score,"[3]; MELAS cybrid survival, CellTiter-Glo 48 h, stronger effect = higher value",-0.326 (inactive)
same,z-score,"[3]; Rieske KO mouse fibroblast survival, CellTiter-Glo 72 h",-0.454
same,inhibition,"[4]; at 0.5 µM, stronger effect = higher value",-14.1% (inactive) and -29.8% (inactive)
same,inhibition,"[4]; measured here: combination with BGB IC20, at 0.005 µM",-13.1% and -7.61%
same,inhibition,"[4]; measured here: combination with BGB IC40, at 0.005 µM",-10.5% and -37.1%
same,inhibition,[4]; [19],-24.2% and -22.6%
same,inhibition,"[4]; measured here: combination with cisplatin, at 0.5 µM, stronger effect = higher value",-21.8% and -53%
same,inhibition,"[4]; measured here: combination with cisplatin, at 5 µM, stronger effect = higher value",-32.8% and -21.5%
same,inhibition,"[5]; BGB combo, at 5 µM",-43.8% and -18.1%
same,inhibition,[5]; at 0.5 µM,-49.6% (inactive) and 10.8% (inactive)
same,inhibition,"[5]; cisplatin combo, at 5 µM",-26% and 16.6%
same,inhibition,[5]; [20],-50.2% and 15%
same,inhibition,[5]; [21],-46.8% and 4.29%
same,inhibition,"[5]; single agent, at 5 µM",-44.8% and -1.12%
same,inhibition,"[6]; BGB IC20 combo, at 0.005 µM",-34.8% and -14.5%
same,inhibition,"[6]; BGB IC40 combo, at 0.005 µM",-37.8% and -34.3%
same,inhibition,"[6]; BGB IC40 combo, at 0.05 µM",-19.4% and -8.93%
same,inhibition,[6]; at 0.5 µM,-42.3% (inactive) and -13.3% (inactive)
same,inhibition,"[6]; cisplatin combo, at 0.05 µM",-22.8% and -13.2%
same,inhibition,"[6]; cisplatin combo, at 0.5 µM",-48.8% and -6.3%
same,inhibition,"[6]; cisplatin combo, at 5 µM",-19.3% and -19.8%
same,inhibition,"[6]; measured here: 5 uM single agent, at 5 µM",-29% and -10.5%
same,inhibition,[7]; at 0.5 µM,-35.4% (inactive) and -15.1% (inactive)
same,inhibition,[7]; [19],-33.7% and -15%
same,inhibition,[7]; [22],-50% and -12.6%
same,inhibition,[7]; [23],-73.7% and 10.3%
same,inhibition,[8]; at 0.5 µM,-30.9% (inactive) and 5.14% (inactive)
same,inhibition,"[8]; measured here: with BGB IC20, at 0.5 µM",-44.2% and -2.77%
same,inhibition,"[8]; measured here: with BGB IC20, at 5 µM",-49% and -21.3%
same,inhibition,"[8]; measured here: with cisplatin IC20, at 0.5 µM",-19.6% and 10.7%
same,inhibition,"[8]; measured here: with cisplatin IC20, at 5 µM",-35.3% and 18.4%
same,inhibition,"[8]; single agent, at 5 µM",-30.3% and -3.23%
same,inhibition,[9]; at 0.5 µM,-75.6% (inactive) and -23.9% (inactive)
same,inhibition,"[9]; measured here: combination with BGB at IC20, at 0.5 µM",-42.6% and -11.7%
same,inhibition,"[9]; measured here: combination with cisplatin at IC20, at 0.5 µM",-96.9% and -12%
same,inhibition,[10]; at 0.5 µM,-21.5% (inactive) and -4.43% (inactive)
same,inhibition,"[10]; measured here: combo with BGB at IC20, at 0.5 µM",-16.2% and -1.6%
same,inhibition,"[10]; measured here: combo with cisplatin at IC20, at 0.5 µM",-27.8% and -2.64%
same,inhibition,[11]; at 0.5 µM,-6.97% (inactive) and -2.38% (inactive)
same,inhibition,"[11]; measured here: inhibition with BGB combination, at 0.05 µM",-33.2% and -11.1%
same,inhibition,"[11]; measured here: inhibition with cisplatin combination, at 0.05 µM",-13% and -8.1%
same,inhibition,[12]; at 0.5 µM,3.25% (inactive) and -11.1% (inactive)
same,inhibition,[12]; [22],-9.8% and -20.4%
same,inhibition,[12]; [23],-113% and -20.1%
same,inhibition,[13]; at 0.5 µM,-19.9% (inactive) and -9.1% (inactive)
same,inhibition,"[13]; measured here: BGB combination, at 0.5 µM",-17.7% and -10.4%
same,inhibition,"[13]; measured here: BGB combination, at 5 µM",-13.1% and -23.1%
same,inhibition,"[13]; measured here: cisplatin combination, at 0.5 µM",-42.5% and -8.26%
same,inhibition,"[13]; measured here: cisplatin combination, at 5 µM",-32% and 1.63%
same,inhibition,"[14]; BGB combination, concentration series, at 5 µM",-27.1% and 1.57%
same,inhibition,[14]; at 0.5 µM,-15.8% (inactive) and 1.59% (inactive)
same,inhibition,"[14]; cisplatin combination, concentration series, at 5 µM",-5.2% and 7.24%
same,inhibition,[15]; at 0.5 µM,1.65% (inactive) and 1.35% (inactive)
same,inhibition,"[15]; measured here: combo with BGB IC20, at 0.5 µM",10% and -0.346%
same,inhibition,"[15]; measured here: combo with cisplatin IC20, at 0.5 µM",-32% and 7.19%
same,inhibition,[16]; at 0.5 µM,-31.2% (inactive) and -18.3% (inactive)
same,inhibition,"[16]; cisplatin combination, at 0.5 µM",-20.4% and -7.03%
same,inhibition,"[16]; cisplatin combination, at 5 µM",-13.7% and 8.51%
same,inhibition,"[16]; measured here: BGB IC40 combination 0.05 uM, at 0.05 µM",-13.5% and -22.4%
same,inhibition,"[16]; single agent, at 5 µM",-33.2% and -6.84%
same,inhibition,[17]; at 0.5 µM,-27.2% (inactive) and -6.41% (inactive)
same,inhibition,"[17]; cisplatin combo, at 5 µM",-15.6% and -7.21%
same,inhibition,"[17]; measured here: BGB IC40 combination, at 0.05 µM",-27% and -25%
same,inhibition,[17]; [22],-39.9% and -10.1%
same,inhibition,"[17]; single agent, at 5 µM",-41.5% and -29.4%
same,inhibition,[18]; at 0.5 µM,-61.3% (inactive) and 13.1% (inactive)
same,inhibition,[18]; [20],-40.5% and 10%
same,inhibition,[18]; [21],-75.6% and 14.6%
same,inhibition,"[18]; single agent, at 0.05 µM",-59.4% and 9.83%
same,inhibition,"[18]; single agent, at 5 µM",-40.3% and 11.6%
